Source: PubChem BioAssay (EPA / NIEHS)
Calls of active or inactive are those of the source. The calls were made as follows: active = hit-call score of the fitted dose curve at least 0.9, where 1 is the maximum; inactive = score below 0.9.

Legend:
[1] = CCTE_Padilla_ZF_Score.Position: CCTE's 144 Hour Post-fertilization zebrafish Assay Score for Position, Padilla Lab (AID 2284409)
Method in brief: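 Wild-type zebrafish embryos (with chorions) exposed singly from 6–8 hpf in sealed wells of Hanks' solution at 26C, rinsed at 5 dpf. At 6 dpf, blinded assessors scored abnormal water-column position by brightfield stereomicroscopy, relative to DMSO.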

[2] = CCTE_Padilla_ZF_Score.Living: CCTE's 144 Hour Post-fertilization zebrafish Assay Score for Viability, Padilla Lab (AID 2284410);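 also: larval death at 6 dpf judged by absent heartbeat or coagulation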
Method in brief: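 Mortality at 6 dpf, judged as absent heartbeat or coagulation by two blinded observers, after sealed static exposure beginning at 6–8 hpf at 26C. Larvae were rinsed free of chemical at 5 dpf, and activity was fitted relative to DMSO.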

[3] = CCTE_Padilla_ZF_Score.General: CCTE's 144 Hour Post-fertilization zebrafish Assay Score for General Malformation, Padilla Lab (AID 2284411)
Method in brief: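 Malformation, death and hatching were scored at 6 dpf by two blinded observers under a stereo microscope. Embryos were dosed singly from 6-8 hpf in sealed plates of 10% Hanks' at 26C and rinsed on 5 dpf; DMSO baseline.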

[4] = CCTE_Padilla_ZF_Score.Tail: CCTE's 144 Hour Post-fertilization zebrafish Assay Score for Tail Malformation, Padilla Lab (AID 2284414)
Method in brief: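 Tail malformations were scored at 6 dpf by two blinded assessors under a stereo microscope. Chorionated embryos had been exposed from 6-8 hpf in sealed wells of 10% Hanks' at 26 C, then rinsed free of chemical at 5 dpf.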

[5] = CCTE_Padilla_ZF_Score.Any: CCTE's 144 Hour Post-fertilization zebrafish Assay Score for Any Mortality or Malformation, Padilla Lab (AID 2284416)
Method in brief: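 Wild-type zebrafish embryos with chorions, one per well in 10% Hanks' from 6–8 hpf, dosed in sealed plates at 26 C, 14:10 h light:dark; rinsed at 5 dpf; blinded scoring at 6 dpf for death or malformation, versus DMSO.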

[6] = CCTE_Padilla_ZF_Score.Blood_pooling: CCTE's 144 Hour Post-fertilization zebrafish Assay Score for Blood Pooling, Padilla Lab (AID 2284415)
Method in brief: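 Blood pooling was scored at 6 dpf under a stereo microscope by two blinded assessors, fitted upward against DMSO. Single embryos were dosed at 6–8 hpf in 10% Hanks', kept sealed at 26C (14:10 h cycle) and rinsed at 5 dpf.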

Measured: AC50

O=C(O)C(F)(F)C(F)(F)C(F)(F)C(F)(F)C(F)(F)C(F)(F)C(F)(F)C(F)(F)C(F)(F)C(F)(F)C(F)(F)C(F)(F)F
not listed: [6]
inactive: all other assays above

C=C(C)C(=O)OCCC(F)(F)C(F)(F)C(F)(F)C(F)(F)C(F)(C(F)(F)F)C(F)(F)F
not listed: [6]
inactive: all other assays above

FC(F)(Br)C(F)(F)C(F)(F)C(F)(F)C(F)(F)C(F)(F)Br
not listed: [6]
inactive: all other assays above

O=S(=O)(OCCOC(F)(F)F)C(F)(F)F
not listed: [6]
inactive: all other assays above

C=C(C)C(=O)OCC(F)(F)C(F)(F)C(F)(F)C(F)(F)C(F)(F)C(F)(F)C(F)(F)F
not listed: [6]
inactive: all other assays above

FC(F)(F)C(F)(F)CNCC(F)(F)C(F)(F)F
active: [5] 0.00326 µM
not listed: [6]
inactive: all other assays above

O=C(CC(=O)C(F)(F)C(F)(F)F)C(F)(F)F
inactive: all assays above

OCCCC(F)(F)C(F)(F)C(F)(F)C(F)(F)C(F)(F)C(F)(F)C(F)(F)F
active: [5] 38.7 µM
not listed: [6]
inactive: all other assays above

FC(F)(F)C(F)(F)C(F)(F)C(F)(F)C(F)(F)C(F)(F)C(F)(F)Br
not listed: [6]
inactive: all other assays above

C=C(C)C(=O)OCC(F)(F)C(F)(F)C(F)(F)F
inactive: all assays above
